Experimental data taken from PubChem BioAssay (NCI).
The panel holds about 83,000 compounds, 20% with a hit somewhere; the sample as a whole holds those more often.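 48-hour exposure, single concentration, 96-well plates; percent growth endpoint where 0 means no net growth. Active: below 10.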 Values without a mark were called inactive. The source made the active and inactive calls.

Assays:
Assay in all cases: NCI-60 one-dose screen, 48 h (100 = growth as untreated, 0 = no growth, -100 = all killed)
Conditions in all cases: 10 µM unless noted
[1] = test system: NCI-H23 lung
[2] = test system: NCI-H226 lung
[3] = test system: NCI-H322M lung
[4] = test system: HOP-62 NSCLC
[5] = test system: NCI-H460 lung
[6] = test system: HOP-92 NSCLC
[7] = test system: NCI-H522 lung
[8] = test system: A549/ATCC NSCLC
[9] = test system: 786-0 renal
[10] = test system: COLO 205 colon
[11] = test system: DU-145 prostate
[12] = test system: K-562 leukemia
[13] = test system: MALME-3M melanoma
[14] = test system: MDA-MB-231 breast
[15] = test system: RXF 393 renal
[16] = test system: SF-268 CNS
[17] = test system: SF-295 CNS
[18] = test system: SF-539 CNS
[19] = test system: UACC-257 melanoma
[20] = test system: M14 melanoma

O=C(Nc1ccc(Cl)cc1)c1cc(NCc2cc(O)ccc2O)ccc1O
growth [1]: 93.2%
growth [2]: 95.2%
growth [3]: 94.9%
growth [4]: 102%
growth [5]: 98.7%
growth [6]: 80.4%
growth [7]: -59.7% (active)
growth [8]: 80.7%
growth [9]: 95.6%
growth [10]: 105%
growth [11]: 100%
growth [12]: 41.9%
growth [13]: 80.2%
growth [14]: 69.1%
growth [15]: 67.1%
growth [16]: 77.2%
growth [17]: 116%
growth [18]: 43.5%
growth [19]: 77.3%
growth [20]: 102%

N/C(=N\C(N)=N\c1nc2ccccc2s1)c1cccc(Cl)c1
growth [1]: 58.4%
growth [2]: 85.6%
growth [3]: 97.7%
growth [4]: -8.36% (active)
growth [5]: 51.7%
growth [6]: 108%
growth [7]: 87.5%
growth [8]: 9.74% (active)
growth [9]: 94.4%
growth [10]: 101%
growth [11]: 89.6%
growth [12]: 72.8%
growth [13]: 102%
growth [14]: 73.7%
growth [15]: 115%
growth [16]: 83.6%
growth [17]: 12%
growth [18]: 99.2%
growth [19]: 113%
growth [20]: 96.1%

COc1ccc(/C=C2\Oc3cc(OCCCCCN4CCCCC4)ccc3C2=O)cc1OC
growth [1]: 78.6%
growth [2]: 83.1%
growth [3]: 97.9%
growth [4]: 97.4%
growth [5]: 59.2%
growth [6]: 54.4%
growth [7]: 89.9%
growth [8]: 88.7%
growth [9]: 84.4%
growth [10]: 98.5%
growth [11]: 89.6%
growth [12]: -54.6% (active)
growth [13]: 83.7%
growth [14]: 86.7%
growth [15]: 76.3%
growth [16]: 87.2%
growth [17]: 98.6%
growth [18]: 81.1%
growth [19]: 87.4%
growth [20]: 89.1%

Cc1ccc(S(=O)(=O)NNC(=O)/C(=C\c2ccc(Cl)cc2)c2nc3ccccc3s2)cc1
growth [1]: 96.4%
growth [2]: 81.2%
growth [3]: 92.7%
growth [4]: 109%
growth [5]: 86%
growth [6]: 87.3%
growth [7]: 91.7%
growth [8]: 91.9%
growth [9]: 99.5%
growth [10]: 117%
growth [11]: 101%
growth [12]: 84%
growth [13]: 98.6%
growth [14]: 95.6%
growth [15]: 101%
growth [16]: 91.9%
growth [17]: 103%
growth [18]: 104%
growth [19]: 98%
growth [20]: 86%

CCN(CC)c1ccc(/C=N/NC(=O)CSc2nc3ccccc3c(=O)n2Cc2ccc(S(N)(=O)=O)cc2)c(O)c1
growth [1]: 39.6%
growth [2]: 31.1%
growth [3]: 27.1%
growth [4]: 21.2%
growth [5]: 6.78% (active)
growth [6]: 58.4%
growth [7]: -26.1% (active)
growth [8]: 29%
growth [9]: 32.6%
growth [10]: -2.18% (active)
growth [11]: 37.8%
growth [12]: 6.12% (active)
growth [13]: 31.3%
growth [14]: 25.3%
growth [15]: 42.6%
growth [16]: 18.6%
growth [17]: 20.3%
growth [18]: 27.9%
growth [19]: 13%
growth [20]: 4.26% (active)

CCCCCC(=O)Oc1ccc(/C(=C(\C)c2ccccc2)c2ccc(OCCN3CCCCC3)cc2)cc1
growth [1]: 74.9%
growth [2]: 93.5%
growth [3]: 83.8%
growth [4]: 87.7%
growth [5]: 82.1%
growth [6]: 91.2%
growth [7]: 70.1%
growth [8]: 77.5%
growth [9]: 69.9%
growth [10]: 34.4%
growth [11]: 97.2%
growth [12]: 20.1%
growth [13]: 68%
growth [14]: 95%
growth [15]: 82.7%
growth [16]: 84.5%
growth [17]: 84.2%
growth [18]: 59.4%
growth [19]: 72.4%
growth [20]: 65.9%

COc1ccc(NC(=O)c2cc(NCc3cc(O)ccc3O)ccc2O)cc1
growth [1]: 90.4%
growth [2]: 97%
growth [3]: 91.1%
growth [4]: 101%
growth [5]: 87.2%
growth [6]: 106%
growth [7]: -0.814% (active)
growth [8]: 78.7%
growth [9]: 107%
growth [10]: 113%
growth [11]: 97.4%
growth [12]: 73.1%
growth [13]: 108%
growth [14]: 79.1%
growth [15]: 91.2%
growth [16]: 80.8%
growth [17]: 115%
growth [18]: 86.8%
growth [19]: 76.3%
growth [20]: 95.1%

COc1cccc(C(=O)NNc2nc(Cl)nc(N3CCN(C(c4ccccc4)c4ccccc4)CC3)n2)c1
growth [1]: 45.3%
growth [2]: 94.9%
growth [3]: 88.9%
growth [4]: 92.8%
growth [5]: 102%
growth [6]: 77%
growth [7]: -13.6% (active)
growth [8]: 101%
growth [9]: 82%
growth [10]: 76.6%
growth [11]: 101%
growth [12]: -34.7% (active)
growth [13]: 84.1%
growth [14]: 59%
growth [15]: 78.4%
growth [16]: 99.3%
growth [17]: 96.3%
growth [18]: 90.8%
growth [19]: 88.4%
growth [20]: 45.4%

CCCOC(=O)N[C@H]1CCc2cc(OC)c(OC)c(OC)c2-c2ccc(SC)c(=O)cc21
growth [1]: 35%
growth [2]: 13%
growth [3]: 32.7%
growth [4]: 39.3%
growth [5]: 0.992% (active)
growth [6]: 34.9%
growth [7]: 21.5%
growth [8]: 22.6%
growth [9]: 24.1%
growth [10]: 1.57% (active)
growth [11]: -18.3% (active)
growth [12]: 7.7% (active)
growth [13]: 35.4%
growth [14]: -8.18% (active)
growth [15]: 19.5%
growth [16]: 22.6%
growth [17]: 17.3%
growth [18]: -21.5% (active)
growth [19]: 71.8%
growth [20]: 6.23% (active)

Nc1nc(Nc2ccccc2SSc2ccccc2Nc2nc(N)nc(-c3cccs3)n2)nc(-c2ccsc2)n1
growth [1]: 59.5%
growth [2]: 85.2%
growth [3]: 90.6%
growth [4]: -41.2% (active)
growth [5]: 55.9%
growth [6]: 104%
growth [7]: 85.3%
growth [8]: 18.4%
growth [9]: 93.6%
growth [10]: 97.8%
growth [11]: 95.1%
growth [12]: 80.9%
growth [13]: 106%
growth [14]: 75.8%
growth [15]: 109%
growth [16]: 79.6%
growth [17]: -53.4% (active)
growth [18]: 105%
growth [19]: 101%
growth [20]: 96.5%

CCOC(=O)Oc1c(OC)cc(C(=O)c2ccc(OC)c(OC(=O)CCl)c2OC)cc1OC
growth [1]: 32.5%
growth [2]: 64.5%
growth [3]: 45.2%
growth [4]: 16.9%
growth [5]: 10.4%
growth [6]: 57%
growth [7]: 8.85% (active)
growth [8]: 22.9%
growth [9]: 19.2%
growth [10]: 94.8%
growth [11]: 12.5%
growth [12]: 10.4%
growth [13]: 50.8%
growth [14]: 33%
growth [15]: -17.9% (active)
growth [16]: 43.8%
growth [17]: 20.7%
growth [18]: -16.9% (active)
growth [19]: 48.5%
growth [20]: -15% (active)

COc1cc2cc(CN3CCN(c4nccc(-c5ccc6ccccc6c5)n4)CC3)c(=O)[nH]c2cc1OC
growth [1]: 97.3%
growth [2]: 96.5%
growth [3]: 98.4%
growth [4]: 96.2%
growth [5]: -35.9% (active)
growth [6]: 98.4%
growth [7]: 85.6%
growth [8]: 2.34% (active)
growth [9]: 32.7%
growth [10]: 80%
growth [11]: 74%
growth [12]: 13.6%
growth [13]: 103%
growth [14]: 73.8%
growth [15]: 81.8%
growth [16]: 94%
growth [17]: 101%
growth [18]: 110%
growth [19]: 77%
growth [20]: 109%

O=C(O)c1ccc(NCc2cn(-c3ccc(C(F)(F)F)cc3)nc2-c2ccc(C(=O)O)cc2)cc1
growth [1]: 107%
growth [2]: 111%
growth [3]: 106%
growth [4]: 101%
growth [5]: 103%
growth [6]: -7.09% (active)
growth [7]: 93.1%
growth [8]: 106%
growth [9]: 105%
growth [10]: 119%
growth [11]: 115%
growth [12]: 105%
growth [13]: 127%
growth [14]: 111%
growth [15]: 112%
growth [16]: 97.8%
growth [17]: 100%
growth [18]: 97%
growth [19]: 109%
growth [20]: 106%

CN(C)CC(O)c1ccc(/C=C/c2ccc(Cl)cc2)cc1 (stereo not given)
growth [1]: 33.5%
growth [2]: 73.4%
growth [3]: -9.83% (active)
growth [4]: -50.2% (active)
growth [5]: -54.6% (active)
growth [6]: 15.5%
growth [7]: -84.4% (active)
growth [8]: -92.3% (active)
growth [9]: 13.8%
growth [10]: -46.4% (active)
growth [11]: -88.8% (active)
growth [12]: -47.6% (active)
growth [13]: 21.9%
growth [14]: -82.3% (active)
growth [15]: 8.01% (active)
growth [16]: -52.4% (active)
growth [17]: -48.2% (active)
growth [18]: -67.6% (active)
growth [19]: -81.2% (active)
growth [20]: -34.8% (active)

CN1C(=O)NC(c2ccc3c(c2)OCO3)C=C1c1ccccc1 (stereo not given)
growth [1]: 96.3%
growth [2]: 103%
growth [3]: 92.4%
growth [4]: 91.3%
growth [5]: 97.6%
growth [6]: 93.9%
growth [7]: 80%
growth [8]: 91.1%
growth [9]: 83%
growth [10]: 107%
growth [11]: 94.7%
growth [12]: 76.5%
growth [13]: 88.4%
growth [14]: 102%
growth [15]: 91.2%
growth [16]: 95.6%
growth [17]: 98.6%
growth [18]: 98.1%
growth [19]: 98.5%
growth [20]: 96.9%

CCCCCC(=O)Oc1ccc(/C(=C(/C)Cc2ccc(OC)cc2)c2ccc(OCCCN(C)C)cc2)cc1
growth [1]: 76.7%
growth [2]: 93.3%
growth [3]: 92.1%
growth [4]: 80.4%
growth [5]: 69.6%
growth [6]: 73.4%
growth [7]: 98.1%
growth [8]: 76.1%
growth [9]: 58.4%
growth [10]: 55.6%
growth [11]: 90.4%
growth [12]: 6.07% (active)
growth [13]: 74.9%
growth [14]: 66.1%
growth [15]: 61.6%
growth [16]: 70.1%
growth [17]: 32.4%
growth [18]: 66.8%
growth [19]: 75.9%
growth [20]: 36.3%
